Test results reported in PubChem BioAssay AID2685 (National Center for Advancing Translational Sciences (NCATS), 2010).
Out of some 320,000 compounds screened, about 2,100 (0.66%) were called active. Inconclusive results (about 53%) are left out. Calls come from the whole dose curve; as a rule, active = well fitted inhibition curve with a large enough effect in the signal ratio, with a control signal flat (not every such curve was filed as active); inconclusive = small, poorly fitted or top-dose-only effect, or effect the other way, or a change in a side signal; inactive = flat fitted curve, though single readings scatter; the % refers to the signal ratio. The list comes from a sample in which actives are over-represented; it also holds similar structures and randomly drawn compounds.

Assay: qHTS Assay for Lipid Storage Modulators in Drosophila S3 Cells;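 for cell number change: cells counted by Cell Tracker Red CMTPX staining in the red channel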; for lipid storage change, negative = inhibition: % is set by controls: 0 for no effect and ±100 for the full control effect
Conditions: BODIPY lipid droplet fluorescence, 18-24 h, cells fed with added oleic acid; cell number change: measured here: cell count max response; series mostly up to 46.1 µM
How it was run: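 Drosophila S3 cells got compounds at several concentrations plus oleic acid (400 uM solution). Laser-scanning cytometry with 488 nm excitation read lipid droplets at 500-530 nm and cells at 575-640 nm. Percent activity was relative to 20 uM Triacsin C.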
Potency is the fitted concentration of half-maximal effect.

Row | SMILES | Potency | cell number change [%] | lipid storage change, negative = inhibition
1 | Cc1ccnc(Sc2ncccc2[N+](=O)[O-])n1 | 29.1 µM (active) | -11.7 | –
2 | CC(=O)N1CCCc2cc(S(=O)(=O)NC(C(=O)NC3CCCCC3)C(C)C)ccc21 (stereo not drawn) | inactive | 13.4 | –
3 | Cc1cccc(N(NC(=O)C(C)(C)O)C(=O)c2ccccc2)c1 | inactive | 7.68 | –
4 | COc1ccccc1N(CC(=O)NCC1CCCO1)C(=O)CNS(=O)(=O)c1ccccc1 (stereo not drawn) | inactive | – | –
5 | Cc1cc(C)n(-c2nnc(C)n2/N=C/c2ccccc2F)n1 | inactive | 19.1 | –
6 | CCOc1ccccc1OCCCC(=O)Nc1nc2ccccc2[nH]1 | inactive | – | –
7 | CCN1C(=O)[C@H]2[C@@H](c3ccc(C)cc3)N3C(=O)N(c4ccccc4)C(=O)[C@@]3(CC)[C@H]2C1=O | inactive | 16.2 | –
8 | CNC(=S)NNC(=O)Cn1ccc(C)n1 | inactive | -2.68 | –
9 | c1ccc(-n2nnnc2CN2CCOCC2)cc1 | inactive | -7 | –
10 | Cc1cc(/C(N)=N/OC(=O)Nc2ccccc2)no1 | inactive | 22.2 | –
11 | COCCN1C(=O)C(O)=C(C(=O)c2ccco2)C1c1cccc(Oc2ccccc2)c1 (stereo not drawn) | inactive | 11.9 | –
12 | CCc1ccccc1Nc1nc(N)nc(COC(=O)CCS(=O)(=O)c2ccccc2)n1 | inactive | – | –
13 | CC(NC(=O)C1CCCCC1)c1ccc2c(c1)OCCO2 (stereo not drawn) | inactive | – | –
14 | CCN1CCCC1CNCc1ccccc1OCc1ccc(F)cc1 (stereo not drawn) | inactive | 13.4 | –
15 | O=C(COC(=O)c1ccccn1)Nc1c(Cl)cccc1Cl | 16.4 µM (active) | -5.33 | –
16 | CNC(=O)C(=O)Nc1cc2c3c(c1)CCC(=O)N3CCC2 | inactive | -5.6 | –
17 | CN1CCN(C2CCN(Cc3ccc(O)c4ncccc34)CC2)CC1 | inactive | 8.98 | –
18 | COc1cc(S(=O)(=O)N(C)C)ccc1F | inactive | -10.1 | –
19 | Cc1ccccc1NC(=O)c1cccc(C(=O)Nc2ccccc2C)n1 | 8.2 µM (active) | -25.7 | –
20 | CCc1cccc(NC(=O)C2CCCN(S(=O)(=O)c3ccc4[nH]c(=O)ccc4c3)C2)c1 (stereo not drawn) | inactive | 16 | –
21 | CC(C)CCNC(=O)C1CCC(=O)N1CCc1ccccc1 (stereo not drawn) | inactive | 19.8 | –
22 | O=C(O)c1cccc(Oc2ccccc2[N+](=O)[O-])c1 | inactive | -2.25 | –

Row | SMILES | Potency | cell number change [%] | lipid storage change, negative = inhibition
23 | CCn1c(=S)[nH]c2cc(C(=O)OC)ccc2c1=O | inactive | 11.1 | –
24 | CC(C)Cn1c(CN(C)Cc2ccccc2)nc2c1c(=O)n(C)c(=O)n2C | inactive | – | –
25 | COc1cccc(-n2c(SCC(=O)OC(C)C)nnc2-c2cccnc2)c1 | inactive | – | –
26 | O=c1c2cnn(-c3ccccc3)c2ncn1Cc1ccccc1 | inactive | -12.8 | –
27 | Cc1ccc2c(c1)C(=O)C(=O)N2CCCOc1ccccc1C | inactive | -3.05 | –
28 | Cc1oc(C(=O)O)cc1COc1cccc2ccccc12 | inactive | 16.3 | –
29 | CC(C)C(C(=O)NCC1CCCO1)N(C(=O)CNS(=O)(=O)c1ccccc1)c1ccc(F)cc1 (stereo not drawn) | inactive | 10.5 | –
30 | Cc1cccc(OCC(=O)Nc2ccc3c(c2)nc(CCN2CCCCC2)n3C)c1 | inactive | – | –
31 | Cc1cccc(NC(=O)c2c(C)cc(=O)oc2C)n1 | 8.2 µM (active) | -10.1 | –
32 | CCC1CCCCN1C(=O)CSc1nnc(CNC(=O)c2cc(OC)c(OC)c(OC)c2)o1 (stereo not drawn) | inactive | – | –
33 | COC(=O)c1ccc(C23CC4(C2)[C@H](CN(CC2CCCCC2)[C@@H]4c2ccccc2)C3c2ccccc2)cc1 (stereo partly drawn) | inactive | 12.7 | –
34 | CCOC(=O)/C(=C\c1cccc(O)c1)c1nc2sc(C)c(C)c2c(=O)[nH]1 | 20.6 µM (active) | -21.1 | –
35 | COCCCn1c(SCC(=O)NC(C)C)nnc1-c1ccccc1 | inactive | 1.73 | –
36 | CCN(CC)C1CCN(Cc2cn[nH]c2-c2ccc(OC)c(F)c2)C1 (stereo not drawn) | inactive | 7.18 | –
37 | CCOC(=O)C1CCCN(C(=O)c2ccc3nc(-c4ccc(OC)c(OC)c4)c(-c4ccc(OC)c(OC)c4)nc3c2)C1 (stereo not drawn) | 4.11 µM (active) | -26.9 | –
38 | Cc1cccc(Cc2c(C)[nH]c(=O)c(C#N)c2C)c1 | – | -1.36 | -17.3% [at 9.22 µM] (inactive)
39 | CC1(C)CC2CC(C)(CN2S(=O)(=O)c2ccc(C(=O)Nc3ccc(Cl)c(S(=O)(=O)N4CCOCC4)c3)cc2)C1 (stereo not drawn) | 5.8 µM (active) | – | –
40 | Cc1cc2c(cc1S(=O)(=O)N(C)Cc1ccccc1)n(C)c(=O)c(=O)n2C | inactive | -28.5 | –
41 | COc1ccc(NC(=O)Cn2cnc3c(nnn3-c3ccc(C)cc3)c2=O)cc1 | – | -12.8 | -12.6% [at 9.22 µM] (inactive)
42 | CCOC(=O)N=S(N)(=O)c1ccc(Cl)cc1 (stereo not drawn) | inactive | -0.647 | –
43 | COc1ccccc1NC(=O)C(=O)c1cn(CC(=O)N2CCCC2)c2ccccc12 | inactive | 8.26 | –
44 | CC(Sc1nccn1C)C(=O)c1ccc(Br)cc1 (stereo not drawn) | 18.4 µM (active) | 8.97 | –

Row | SMILES | Potency | cell number change [%] | lipid storage change, negative = inhibition
45 | Cc1cc(C)c(OCCCCCNCCO)c(C)c1 | 25.9 µM (active) | -17.5 | –
46 | CCOc1ccc(CC(C(=O)NN)C(=O)NN)cc1CN(C)C | 18.4 µM (active) | -6.71 | –
47 | COc1ccccc1C(=O)COC(=O)c1ccc(Cl)nc1 | inactive | -5.19 | –
48 | CC(C)N(C(=O)Cn1c(=O)oc2ccccc21)c1ccccc1 | inactive | 12.3 | –
49 | O=C(NC1CCCCC1)C1Cc2ccccc2CN1S(=O)(=O)c1ccc(F)cc1 (stereo not drawn) | inactive | -3.73 | –
50 | O=C(CN1CCN(CC(=O)Nc2ccccn2)CC1)Nc1ccccn1 | 29.1 µM (active) | 1.87 | –
51 | COc1ccccc1OCC(=O)Nc1ccc(Cl)cc1 | inactive | -13.6 | –
52 | CCOC(=O)C1=C(C)NC(=O)NC1c1cccc(O)c1 (stereo not drawn) | 20.6 µM (active) | 0.128 | –
53 | O=C(COC(=O)c1ccccn1)NCc1ccccc1Cl | inactive | – | –
54 | COc1ccc(-n2c(=S)[nH]c3cc(C(=O)Nc4ccc(OC)c(OC)c4)ccc3c2=O)cc1 | inactive | 1.06 | –
55 | O=C1N/C(=N/O)S/C1=C/c1cccnc1 | inactive | 16 | –
56 | O=C(CS(=O)(=O)c1ccccc1)Nc1ncc([N+](=O)[O-])s1 | inactive | -6.25 | –
57 | CNC(=S)Nc1cc(C(=O)N2CCCC2)ccc1N1CCCC1 | inactive | -7.02 | –
58 | Cc1ccc(S(=O)(=O)Nc2nc3ccccc3nc2NCc2ccc3c(c2)OCO3)cc1C | inactive | -0.718 | –
59 | CC(=O)N1N=C(c2cccc(NS(=O)(=O)c3ccc(C)cc3)c2)CC1c1ccco1 (stereo not drawn) | inactive | -6.11 | –
60 | COC(=O)CN(c1cccc(F)c1)S(C)(=O)=O | inactive | – | –
61 | CCOC(=O)NC(O)C(=O)c1ccc(F)cc1 (stereo not drawn) | inactive | – | –
62 | CCOc1ccc(S(=O)(=O)N2CCN(C(=O)c3cc(C4CC4)nn3-c3ccccc3)CC2)cc1 | inactive | -18 | –
63 | CCN(CC(=O)Nc1ccc(OC)cc1)C(=O)CCS(=O)(=O)c1ccc(C)cc1 | inactive | 4.09 | –
64 | COc1ccc(C2(c3ccc(OC)cc3)NC(=O)N(CC(=O)Nc3ccccc3)C2=O)cc1 | inactive | 10.9 | –
65 | CCOC(=O)N1CCN(S(=O)(=O)c2ccc(C)c(C)c2)CC1 | inactive | – | –
66 | CC(C)(C)OC(=O)N/N=C/c1cccc([N+](=O)[O-])c1 | inactive | 14.2 | –

Row | SMILES | Potency | cell number change [%] | lipid storage change, negative = inhibition
67 | O=C(O)c1cccc(Nc2ncnc3ccccc23)c1 | 25.9 µM (active) | -4.45 | –
68 | CC1CC(C)CN(C(=O)COC(=O)c2nn(C)c(=O)c3ccccc23)C1 (stereo not drawn) | inactive | 14.1 | –
69 | O=C(NS(=O)(=O)Oc1cccc(Cl)c1Cl)OC[C@@H]1CCCN2CCCCC12 (stereo partly drawn) | inactive | -10.2 | –
70 | CSc1nnc(-c2ccncc2)n1CCCN1CCCC1=O | 0.731 µM (active) | -16.4 | –
71 | Cc1ccc(OCC(=O)Nc2ccccc2C(=O)N2CCCCC2)cc1 | inactive | 24.3 | –
72 | CCC(=O)Nc1cccc(NC(=O)c2cccc([N+](=O)[O-])c2)c1 | inactive | 5.3 | –
73 | CC(C)(C)NC(=O)CN(C(=O)C(=O)Nc1ccc2c(c1)OCCO2)C(C)(C)C | inactive | -1.34 | –
74 | Cc1ccc(SCc2ccc(C(=O)NCc3cccnc3)cc2)cc1 | inactive | 5.01 | –
75 | CCCCNC(=O)C1CCN(S(=O)(=O)c2c(C)noc2/C=C\c2ccc(OC)cc2)CC1 | – | 0.864 | -15.3% [at 9.22 µM] (inactive)
76 | Cc1cccc(C)c1NC(=O)CN(C)C(=O)c1cccc(S(=O)(=O)N2CCN(C)CC2)c1 | – | 10.4 | -25% [at 0.0737 µM] (inactive)
77 | Cc1cccc(NC(=S)NCCc2ccc(S(N)(=O)=O)cc2)c1C | inactive | -9.26 | –
78 | Cc1ccccc1N(CC(=O)NC1CCCC1)C(=O)c1csnn1 | inactive | -1.91 | –
79 | CC(=O)NCC(=O)NC1CCCc2c1cnn2-c1ccc(C(C)(C)C)cc1 (stereo not drawn) | inactive | – | –
80 | O=C(NC(=O)c1c(Cl)cccc1Cl)Nc1ccc(Oc2cccnc2)nc1 | inactive | 1.56 | –
81 | Oc1ccc2ccccc2c1C=Nc1ccc(N2CCOCC2)cc1 | inactive | – | –
82 | C/C=N/NC(=O)c1cc(Br)ccc1O | inactive | 5.04 | –
83 | Cc1ccc(-c2nnc(SCC(=O)Nc3ccc(N4CCOCC4)cc3)o2)cc1 | inactive | -5.45 | –
84 | CCOc1ccc(CNc2ccc(N3CCCC3)cc2)cc1 | inactive | – | –
85 | OC(CNCc1cccnc1)COc1ccc2ccccc2c1 (stereo not drawn) | inactive | -3.7 | –
86 | COc1cc([N+](=O)[O-])ccc1NC(=O)CC1SC(=Nc2ccc(F)cc2)N(CCC2=CCCCC2)C1=O (stereo not drawn) | 23.1 µM (active) | -22.5 | –
87 | CC(C)(C)N(Cc1ccccc1)C(=O)COC(=O)c1cccc([N+](=O)[O-])c1 | inactive | 17.2 | –
